Measured values from PubChem BioAssay.
Entries with a potency or affinity are not part of this list. Results filed as inconclusive are left out. The source made the active and inactive calls.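 How the source made its calls, unless noted: active means fitted dose curve reaches 40% lysis signal rise at or below the highest valid concentration tested for that sample; inconclusive means flat fit between 30% and 70%, or poor curve fit; inactive means signal falls, stays flat within 30%, or no crossing.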

What was measured:
[1] = Cryptococcus neoformans growth inhibition, dose response, Alamar Blue, cherry-picks (AID 686998;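 active means falling signal with fitted half-maximal potency no higher than twice the top valid tested dose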); settings: 24 h; series mostly up to 35 µM
[2] = inducers of Cryptococcus neoformans cell lysis, dose response, AK release luminescence, cherry-picks (AID 687000);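 further: luminescent detection of adenylate kinase leaking from lysed yeast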; settings: C. neoformans lysis, adenylate kinase release luminescence, 4 h, 100% = twice the neutral-control signal; series mostly up to 15 µM
[3] = HepG2 cell cytotoxicity, dose response, cytotoxicity control, cherry-picks, set 2 (AID 687002;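 active means a dose-response fit showing signal loss, with half-maximal concentration no higher than twice the top tested dose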); settings: HepG2 viability, ATP luminescence (CellTiter-Glo), 48 h; series mostly up to 26 µM
[4] = HeLa cell cytotoxicity, dose response, cytotoxicity control, ATP luminescence, cherry-pick samples (AID 687004;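 active means a fitted half-maximal concentration no higher than twice the top valid tested dose, with signal falling as cells die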); settings: HeLa viability, ATP luminescence (CellTiter-Glo), 48 h; series mostly up to 26 µM

Measured: outcome

O=C(O)C/C(=C\c1cccc(NC(=O)c2ccccc2Cl)c1)c1nc2ccccc2s1
inactive: all assays above

COc1ccc(S(=O)(=O)Nc2ccc3c(c2)C(=O)N([C@H](C)CO)C[C@@H](C)[C@@H](CN(C)C(=O)Nc2ccccc2)O3)cc1
inactive: all assays above

O=C(NC(=S)Nc1ccccc1)c1cc([N+](=O)[O-])ccc1N1CCOCC1
inactive: all assays above

CC(C)C#Cc1ccc2c(c1)O[C@H](CN(C)C(=O)Cc1ccccn1)[C@H](C)CN([C@H](C)CO)S2(=O)=O
inactive: all assays above

COc1ccc(-c2cnc3c(c2)C(=O)N([C@@H](C)CO)C[C@H](C)[C@@H](CN(C)S(C)(=O)=O)O3)cc1
inactive: all assays above

Cc1cc(C(=O)Nc2cccc3c2O[C@H](CN(C)S(=O)(=O)c2ccccc2)[C@H](C)CN([C@H](C)CO)C3=O)n(C)n1
inactive: all assays above

COCC(=O)Nc1ccc2c(c1)C(=O)N(C)C[C@@H](OC)[C@H](C)CN(Cc1ccccc1)[C@@H](C)CO2
inactive: all assays above

CC1(C(=O)Nc2ccc3ccccc3c2)CCC(=O)N1C1CC1 (stereo not drawn)
inactive: all assays above

Cc1ccc(N(CC(N)=O)S(=O)(=O)c2ccc(F)cc2)cc1
inactive: all assays above

CCNC(=O)COc1cccc(C(=O)NCc2ccccc2)c1
inactive: all assays above

COc1ccc(NC(=O)Nc2ccc3c(c2)C(=O)N([C@H](C)CO)C[C@@H](C)[C@H](CN(C)S(=O)(=O)c2ccc(Cl)cc2)OCCCC[C@@H](C)O3)cc1
inactive: all assays above

CO[C@H](CN(C)Cc1ccc2c(c1)OCO2)[C@@H](C)CN(C(=O)c1ccccc1)[C@@H](C)CO
inactive: all assays above

CCOC(=O)CNC(=O)CSc1ncnc2c1cnn2-c1ccc(OC)cc1
inactive: all assays above

CC(C)NC(=O)NCC[C@H]1CC[C@H](NC(=O)CN(C)C)[C@H](CO)O1
inactive: all assays above

COc1ccc(CNC(=O)C[C@H]2CC[C@H]3[C@@H](COc4ccc(NC(=O)C5CC5)cc4C(=O)N3C)O2)cc1
inactive: all assays above

CO[C@H]1CN(C)C(=O)c2cc(NS(=O)(=O)c3ccc(C)cc3)ccc2OC[C@H](C)N(C)C[C@H]1C
inactive: all assays above

O=C(CN(c1ccc(F)cc1)S(=O)(=O)c1ccccc1)NC1CCCCCC1
inactive: all assays above

COc1ccccc1C#Cc1ccc2c(c1)O[C@@H](CN(C)C(C)=O)[C@@H](C)CN([C@H](C)CO)S2(=O)=O
inactive: all assays above

O=C(C[C@H]1C[C@H]2c3cc(NC(=O)C4CCC4)ccc3O[C@H]2[C@@H](CO)O1)NCc1cccc(F)c1
inactive: all assays above

C[C@H]1CN([C@@H](C)CO)C(=O)c2cc(NC(=O)Nc3cccc4ccccc34)ccc2O[C@@H]1CN(C)C(=O)Nc1ccc(C(F)(F)F)cc1
inactive: all assays above

CNC[C@@H]1OCCCC[C@H](C)Oc2ccc(NC(=O)NC(C)C)cc2C(=O)N([C@H](C)CO)C[C@H]1C
inactive: all assays above

O=C(C[C@@H]1C=C[C@@H](NC(=O)c2cccc(F)c2)[C@H](CO)O1)NCCN1CCCC1
inactive: all assays above

C[C@@H](O)C#Cc1ccc([C@@H]2[C@H](CO)N3CCCCN(CC4CC4)C[C@@H]23)cc1
inactive: all assays above

C[C@H]1CN([C@@H](C)CO)C(=O)c2cc(NS(=O)(=O)c3ccc(F)cc3)ccc2O[C@@H]1CN(C)S(=O)(=O)c1ccccc1
inactive: all assays above

COc1ccc(C#Cc2cnc3c(c2)C(=O)N([C@@H](C)CO)C[C@H](C)[C@@H](CN(C)C(=O)CC2CC2)O3)cc1
inactive: all assays above

Cc1ccc(OCC(=O)NCc2ccccc2)cc1
inactive: all assays above

C[C@H]1CN([C@@H](C)CO)C(=O)c2cccc(N(C)C)c2O[C@@H]1CN(C)C(=O)Nc1cccc2ccccc12
inactive: all assays above

CN1C(=O)c2cc(NS(=O)(=O)c3cccc(F)c3)ccc2OC[C@H]2O[C@H](CC(=O)O)CC[C@H]21
inactive: all assays above

CCC(=O)N[C@@H]1C=C[C@H](CC(=O)NCC2CCCCC2)O[C@H]1CO
inactive: all assays above

CCNC(=O)Nc1ccc2c(c1)C(=O)N(C)[C@@H]1CC[C@H](CC(=O)N[C@@H](C)c3ccccc3)O[C@@H]1CO2
inactive: all assays above

Cc1cc(C)c(NC(=O)C2CCCN2C)c(C)c1 (stereo not drawn)
inactive: all assays above

C[C@@H]1CN([C@@H](C)CO)S(=O)(=O)c2ccc(C#Cc3ccc(F)cc3)cc2O[C@H]1CN(C)C(=O)NC1CCCC1
inactive: all assays above

Cc1cccc(C)c1NC(=O)CN1CCCC1
inactive: all assays above

CNC[C@H]1Oc2c(NS(=O)(=O)c3cccs3)cccc2C(=O)N([C@H](C)CO)C[C@@H]1C
inactive: all assays above

C[C@@H]1CCCCO[C@H](CN(C)C(=O)c2ccccc2)[C@@H](C)CN([C@@H](C)CO)C(=O)c2cc(NC(=O)c3ccccc3)ccc2O1
inactive: all assays above

Cc1cc(C)c(NC(=O)C(C)N2CCCCCC2)c(C)c1 (stereo not drawn)
inactive: all assays above

C[C@@H]1CN([C@H](C)CO)C(=O)c2cc(NS(=O)(=O)c3cn(C)cn3)ccc2O[C@H]1CN(C)C(=O)Nc1cccc2ccccc12
inactive: all assays above

Cc1ccc(S(=O)(=O)N(C)C[C@@H]2Oc3ccc(NS(=O)(=O)c4ccc(Cl)cc4)cc3CC(=O)N([C@@H](C)CO)C[C@@H]2C)cc1
inactive: all assays above

COc1ccccc1-c1ccc([C@H]2[C@@H](C#N)N(C(=O)C3CC3)[C@@H]2CO)cc1
inactive: all assays above

Cc1noc(C)c1NC(=O)Nc1ccc2c(c1)C(=O)N(C)[C@H]1CC[C@H](CC(=O)N[C@H]3CCN(Cc4ccccc4)C3)O[C@H]1CO2
inactive: all assays above

Cc1noc(C)c1S(=O)(=O)N(C)C[C@H]1OCCCC[C@@H](C)Oc2ccc(NC(=O)CCCCCC(=O)Nc3ccccc3N)cc2C(=O)N([C@@H](C)CO)C[C@@H]1C
inactive: all assays above

COc1cccc(S(=O)(=O)N2C[C@@H](O)COC[C@H]3O[C@H](CC(=O)N4CCN(C)CC4)CC[C@@H]32)c1
inactive: all assays above

CNC[C@H]1OCCCC[C@H](C)Oc2ccc(NC(=O)CCCN(C)C)cc2C(=O)N([C@H](C)CO)C[C@@H]1C
inactive: all assays above

C[C@@H]1CN([C@@H](C)CO)C(=O)c2cc(NC(=O)CCN3CCOCC3)ccc2O[C@@H]1CN(C)Cc1ccc(C(=O)O)cc1
inactive: all assays above

CNC[C@@H]1OCCCC[C@H](C)Oc2ccc(NC(=O)c3ccccc3)cc2C(=O)N([C@@H](C)CO)C[C@@H]1C
inactive: all assays above

Cc1noc(C)c1NC(=O)Nc1ccc2c(c1)C(=O)N([C@H](C)CO)C[C@H](C)[C@H](CN(C)CC1CCCCC1)O2
inactive: all assays above

CNC(=O)C[C@H]1CC[C@H]2[C@@H](COc3ccc(NC(=O)Nc4ccccc4)cc3C(=O)N2C)O1
inactive: all assays above

O=C([C@@H]1[C@@H](CO)[C@@H]2Cn3c(cccc3=O)[C@@H]2N1CCC(F)(F)F)N1CCCCC1
inactive: all assays above

COc1ccc(C2CC(c3cccs3)=NN2C(=O)c2ccc(Br)o2)cc1 (stereo not drawn)
inactive: all assays above

CN1C(=O)N[C@@H]2c3ccccc3O[C@@]1(C)[C@@H]2COC(=O)c1ccccc1
inactive: all assays above

O=C(C[C@@H]1CC[C@H]2[C@@H](COC[C@H](O)CN2Cc2cccc(C(F)(F)F)c2)O1)NCc1ccccc1
inactive: all assays above

CC=Cc1ccc2n(c1=O)C[C@H]1[C@H](CO)[C@@H](C(=O)NCc3ccc4c(c3)OCO4)[C@@H]2N1C(=O)C1CC1 (mixture of isomers)
inactive: all assays above

Cc1cccc(C)c1NC(=O)CNC(=O)C(C)N1CCCCC1 (stereo not drawn)
inactive: all assays above

C[C@@H]1CCCCO[C@@H](CN(C)Cc2ccc(C(F)(F)F)cc2)[C@@H](C)CN([C@@H](C)CO)C(=O)c2cc(NS(=O)(=O)c3cn(C)cn3)ccc2O1
inactive: all assays above

COc1ccc(S(=O)(=O)Nc2ccc3c(c2)C(=O)N([C@H](C)CO)C[C@H](C)[C@H](CN(C)C(=O)Nc2ccccc2)O3)cc1
inactive: all assays above

CCC(=O)N[C@H]1C=C[C@H](CC(=O)NCC2CCCCC2)O[C@@H]1CO
inactive: all assays above

CCC(C)(C(=O)NC1CCCCC1)N(C(=O)C1CCC(=O)N1)c1ccccc1 (stereo not drawn)
inactive: all assays above

C[C@@H]1CN([C@H](C)CO)C(=O)c2cc(/C=C/c3ccccc3)cnc2O[C@@H]1CN(C)S(C)(=O)=O
inactive: all assays above

Cc1cc(C)c(NC(=O)C2CCC(=O)N2)c(C)c1 (stereo not drawn)
inactive: all assays above

CCS(=O)(=O)N1CCCCN2[C@H](C1)[C@@H](c1ccc(-c3ccc(C#N)cc3)cc1)[C@@H]2CO
inactive: all assays above

CCC(=O)N1[C@@H]2c3cccc(=O)n3C[C@H]1[C@H](CO)[C@H]2C(=O)NCc1ccccc1
inactive: all assays above

COC(=O)N(C)C[C@H]1OCc2cn(nn2)CCCC(=O)N([C@@H](C)CO)C[C@@H]1C
inactive: all assays above

COc1ccc(S(=O)(=O)Nc2ccc3c(c2)C(=O)N([C@@H](C)CO)C[C@H](C)[C@@H](CN(C)C)OCCCC[C@H](C)O3)cc1
inactive: all assays above

CCS(=O)(=O)NCC[C@H]1CC[C@H](NS(=O)(=O)c2cccc(F)c2)[C@H](CO)O1
inactive: all assays above

CCCN(C)C[C@H]1OCCCC[C@@H](C)Oc2ccc(NC(=O)NC(C)C)cc2C(=O)N([C@@H](C)CO)C[C@H]1C
inactive: all assays above

O=C(CN(c1ccccc1)S(=O)(=O)c1ccc(F)cc1)NC1CCS(=O)(=O)C1 (stereo not drawn)
inactive: all assays above

CCNC(=O)Nc1ccc2c(c1)C(=O)N(C)[C@H]1CC[C@H](CC(=O)N[C@@H](C)c3ccccc3)O[C@H]1CO2
inactive: all assays above

Cc1ccc(S(=O)(=O)N2C[C@@H](O)COC[C@@H]3O[C@H](CC(=O)NCc4ccc5c(c4)OCO5)CC[C@H]32)cc1
inactive: all assays above

CCCNC(=O)N(C)C[C@H]1Oc2ncc(C#CC3CCCCC3)cc2C(=O)N([C@@H](C)CO)C[C@@H]1C
inactive: all assays above

COc1ccc(NC(=O)N(C)C[C@H]2OCc3ccccc3-c3c(n(C)c4ccccc34)C(=O)N([C@H](C)CO)C[C@@H]2C)cc1
inactive: all assays above

COc1ccc(CN(C)C[C@@H]2Oc3ccc(NC(=O)Nc4ccc(F)cc4)cc3CC(=O)N([C@H](C)CO)C[C@H]2C)cc1
inactive: all assays above

O=C(c1cccc(Br)c1)N1CCN(c2ccccn2)CC1
inactive: all assays above
